HTT ATP protect = Huntington cell model cytoprotection by ATP luminescence; Potency, µM (doses to about 56.4 µM), without a hit: cytoprotection (ATP increase), hits mostly activators; AID 1471; 0.14% of 230,000 active; PC12 HTT-Q103 induced, cytoprotection, ATP luminescence, 40 h; also: potency is read from the fitted curve at half-maximal effect; % of control where 0% means no effect; nearly all actives have a fitted effect of over 45% in size
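Compounds were screened for protection of PC12 cells against cell death after tebufenozide induction (100 nM final) of mutant Huntingtin exon 1 (Q103) fused to GFP.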
HTT aggregate = inhibitors of mutant huntingtin aggregate formation in PC12 cells; PC12 HttQ103-GFP aggregates, Acumen cytometry, 40 h; Potency, µM (doses to about 46.1 µM), for the others: at the top dose activity change, negative = inhibition, usual class: inhibitors; 1.1% of 220,000 active; AID 1688; also: potency is read from the fitted curve at half-maximal effect; % is scaled to controls: 0 for no effect and ±100 for the full control effect; nearly all actives have a fitted effect of over 60% in size
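Aggregates are detected as GFP objects 1–25 µm with signal 6 STDEV over background in lysates of induced PC12 cells. These carry Huntingtin exon 1 with 103 glutamines fused to GFP under an ecdysone promoter; compounds titrated.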
GALK inhibitor = blocks human galactokinase activity | P51570 | Potency, µM (top dose mostly 57.5 µM), inactives show top-dose activity change, negative = inhibition, usual class: inhibitors | AID 1868 | Purified GALK, Kinase-Glo residual ATP luminescence | 0.007% of 270,000 active; also: potency is read from the fitted curve at half-maximal effect; % is scaled to controls: 0 for no effect and ±100 for the full control effect
Target sequence (P51570 whole entry, looked up): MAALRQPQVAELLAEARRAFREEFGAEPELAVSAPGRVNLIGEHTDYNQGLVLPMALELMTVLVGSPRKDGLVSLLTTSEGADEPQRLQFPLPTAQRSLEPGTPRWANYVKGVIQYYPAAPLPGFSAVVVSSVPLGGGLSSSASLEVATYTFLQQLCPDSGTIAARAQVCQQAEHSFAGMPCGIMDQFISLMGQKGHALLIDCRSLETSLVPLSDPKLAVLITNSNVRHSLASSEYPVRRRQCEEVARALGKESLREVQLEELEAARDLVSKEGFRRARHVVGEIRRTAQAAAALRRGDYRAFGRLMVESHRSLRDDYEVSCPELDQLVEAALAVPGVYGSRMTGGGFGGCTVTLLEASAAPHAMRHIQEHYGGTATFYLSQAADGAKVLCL
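Galactose (100 uM) and ATP (35 uM) were turned over by 5 nM GALK for 1 h at RT. Kinase-Glo Plus then converted the remaining ATP into a luminescent signal.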
PI4K2A block = PI4K2A (human) kinase inhibition; Q9BTU6; purified PI4K2A, ADP-Glo luminescence, 1 h; active compounds read low; activity change, negative = inhibition, % at 76.9 µM; 0.13% of 420,000 active; AID 1346378; in the data active = activity change below about -50%; inconclusive = mostly about -30% to -49%;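 also: -100% = wells without enzyme as full effect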
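In this quantitative HTS, ADP production by PI4K2A was quantified luminescently after 1 h at ambient temperature; 100 microM adenosine served as plate-quality control.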
Active calls of the source: *; i = inactive; ? = inconclusive; nt = no result given; ! = not active in a repeat; [ ] = another dose, or the depositor's remark. This excerpt belongs to a sample that is enriched for hits. Unless noted, calls follow the shape of the dose curve; as a rule, active = well fitted curve in the direction sought with a large enough effect; inconclusive = small, poorly fitted or top-dose-only effect, or another doubt; inactive = no such curve, though single readings can be large; an effect the other way counts as inactive or inconclusive.

SMILES	HTT ATP protect	HTT aggregate	GALK inhibitor	PI4K2A block
c1ccc(Cn2ccc3ccc(-c4ccc5ccn(Cc6cccc(Oc7ccccc7)c6)c5c4)cc32)cc1	nt	nt	nt	-3
CN1/C(=C\C(=O)Nc2ccc(F)cc2)C(C)(C)c2ccccc21	-25%[10 µM]	6.3µM*	-2%	5
COCCNC(=O)CN(C(=O)CCC(=O)Nc1ccccn1)c1ccccc1F	-17%	0.0045µM*	0%	-2
NC1=NC(=O)/C(=C\c2cccnc2)S1	-20%	8.9µM*	-1%	-3
Cc1cccc(-n2nnnc2S(C)(=O)=O)c1	nt	nt	nt	40
CCN1CCCCC(NC(=O)c2ccc(C)cc2)C1=O (stereo unspecified)	nt	nt	nt	-1
CCN1C(=O)C2C(C1=O)N1C(c3cccs3)C3C(=O)N(CC)C(=O)C3N1C2c1cccs1 (stereo unspecified)	-2%	28µM*	3%	1
CC#CC(=O)N[C@H]1CC[C@@]23CCCN2C(=O)CCC[C@H]3[C@H]1C	nt	nt	nt	-4
CCOc1ccc2c(ccc(/C=C/c3cc(C)c4cccnc4c3O)[n+]2C)c1	nt	nt	nt	-58*
Oc1ccc(/C=N/Nc2ncnc3nc[nH]c23)cc1	-13%[10 µM]	-17%[9.22 µM]	8%	-52*
C=CC[C@@H](CC(=O)NCCO)C(=O)NC[C@H](OC(=O)[C@@H](CC=C)Cc1ccc(F)cc1)c1ccccc1	nt	nt	nt	-52*
CN(C)c1ccc(C(=O)NC2CCCCN(Cc3ccc(Cl)cc3)C2=O)cc1 (stereo unspecified)	nt	nt	nt	-2
Cc1ccc2nc(-c3ccc(NC(=O)CSc4nnc(-c5cccc(Cl)c5)n4Cc4ccco4)cc3)sc2c1	nt	nt	nt	-23
Cc1ccc(C(=O)CC(=O)c2cccc(F)c2)c(O)c1	37%	22µM*	-3%	6
CC(=O)c1cccc(OCC(=O)c2cc(C)n(-c3cc(C)on3)c2C)c1	-49%	13µM*	-1%	5
O=C1Nc2cc(C(=O)N3CCc4ccccc4C3)ccc2S/C1=C\c1ccccc1	2.8µM*	-26%	nt	-3
N#Cc1cccc(-n2nnnc2-c2ccccn2)c1	3%[10 µM]	11µM*	0%	-2
O=C(c1cc2nc(-c3ccc(F)cc3)cc(C(F)(F)F)n2n1)N1CCCCC1c1cccnc1 (stereo unspecified)	-46%	8.9µM*	6%	4
COc1cccc(C(=O)N2CCC(Oc3cccnc3)CC2)c1	nt	nt	nt	1
CCCCCc1ccc(NC(=O)O[C@@H]2CC[C@@]34CCCN3C(=O)CCC[C@H]4C2)cc1	nt	nt	nt	-1
CCn1c(SCC(=O)Nc2ccc(C(C)C)cc2)nnc1-c1ccc(C(C)(C)C)cc1	nt	nt	nt	1
CC(=O)N/C(=C\c1ccccc1)C(=O)NCc1ccc2c(c1)OCO2	-15%	-26%	0%	-3
NS(=O)(=O)c1ccc(NC(=O)CSc2nc3ccccc3c(=O)n2-c2ccc(Br)cc2)cc1	nt	nt	nt	2
Cc1cc(C)nc(N/N=C2/CCCC/C2=C\c2ccccc2)n1	-55%[10 µM]	4.5µM*	0%	7
CC[C@@H](C)[C@H](NS(=O)(=O)c1cccc2ccccc12)C(=O)N[C@H](C=O)Cc1c[nH]c2ccccc12	-89%	nt	nt	nt
SMILES	HTT ATP protect	HTT aggregate	GALK inhibitor	PI4K2A block
CN(C)C(=O)CNC(=O)Cc1ccccc1	nt	nt	nt	1
CCc1ccc(NS(=O)(=O)c2ccc3[nH]cc(C(=O)N(C)Cc4ccco4)c(=O)c3c2)cc1	-7%	0.1µM*	1%	-4
O=c1cc(-c2ccccc2)oc2cc(O[C@H]3O[C@H](CO)[C@@H](O)[C@H](O)[C@@H]3O)c(O)c(O)c12	-7%	nt	nt	nt
CCc1ccc(S(=O)(=O)NCc2cccnc2)cc1	nt	nt	5%	-1
CC(C)N=C(N)/N=C(\N)Nc1ccc(Cl)cc1	-4%[40.3 µM]	10%[20.6 µM]	nt	0
Cc1cc(/C=C2\Sc3ccccc3N2C)cc(C)[n+]1CC1CCCO1 (stereo unspecified)	-62%[10 µM]	2.8µM*	-1%	-4
Cc1ccc(C(=O)Oc2ccc(C(O)CNC(C)(C)C)cc2OC(=O)c2ccc(C)cc2)cc1 (stereo unspecified)	nt	nt	nt	2
CCN1CCN(c2cc(-c3ccc(F)cc3)c3c(n2)CCCCCC3)CC1	nt	nt	nt	i
Cc1ccc(-c2cnn(-c3ccccc3)c2N)cc1	nt	nt	nt	-76*
CCN1CCCC1CN (stereo unspecified)	nt	nt	nt	0
COC(=O)[C@@H]1C[C@H]1[C@@H](NC(=O)OCc1ccccc1)c1ccccc1	5%	nt	nt	nt
CCOC(=O)N1CCC(Nc2nc3ccccc3nc2NS(=O)(=O)c2ccc(Cl)cc2)CC1	-8%[0.074 µM]	11µM*	-3%	-3
Cc1cc(/C=C\c2ccc3cc(N(C)C)ccc3[n+]2C)c(C)n1-c1ccccc1	-93%[17.1 µM]	3.2µM*	nt	-23
COc1ccc(-n2c(-c3ccc(Cl)cc3)c[n+]3c2CCc2ccccc2-3)cc1	-68%	13µM*	1%	-1
CCN(CC)C(=O)c1ccc(S(=O)(=O)NCc2cccnc2)cc1	22%[10 µM]	11µM*	2%	0
O=C(CSc1nc2ccccc2n1Cc1ccccc1Cl)NN=C/C(Br)=C/c1ccccc1	nt	nt	nt	-1
COc1ccc(-c2nc3c(c4c2C[C@H](c2ccccc2)OC4)CN(S(=O)(=O)c2ccc(C#N)cc2)CC3)c(C)c1	-16%[10 µM]	nt	nt	nt
O=C1N/C(=N\N=C\c2cccs2)SC1Cc1cccc(Cl)c1Cl (stereo unspecified)	?	11µM*	0%	2
COc1ccc(CNC(=O)c2c(C)oc3c2C(=O)c2ccccc2C3=O)cc1	nt	?	nt	-10
CCn1c(SCC(=O)OC2CCCCC2)nc2ccccc2c1=O	-3%[10 µM]	0.63µM*	-2%	-2
O=C(/C=C\c1ccc(O)c(O)c1)O[C@H]1C[C@@](O)(C(=O)O)C[C@H](O)[C@@H]1O	-12%	nt	nt	nt
Cc1ccc(-n2nnnc2SCC(=O)Nc2cccc(NC(=O)c3ccco3)c2)cc1C	-29%[10 µM]	10µM*	0%	5
Cc1ncc(C[n+]2csc(CCOC(=O)CC34CC5CC(CC(C5)C3)C4)c2C)c(N)n1	22%[10 µM]	6%	0%	3
O=C(Nc1ccc2nc3n(c(=O)c2c1)CCCC3)c1cc([N+](=O)[O-])ccc1F	-10%[10 µM]	14µM*	-1%	-10
O=C1NC(=O)C(c2ccccc2[N+](=O)[O-])=C1Nc1ccc(O)c(Cl)c1	13µM*!	nt	nt	-8
SMILES	HTT ATP protect	HTT aggregate	GALK inhibitor	PI4K2A block
COc1ccc2ccccc2c1C=NNC(=O)c1cc(-c2ccc(C)cc2)n[nH]1	nt	nt	nt	0
CC[n+]1ccccc1/C=C/c1ccc(N(C)C)cc1	-79%	2.8µM*	-2%	-4
CCCc1ccc(OCC(=O)N2CCN(C(=O)COc3ccc(CCC)cc3OC)CC2)c(OC)c1	nt	nt	nt	-2
OCc1ccc(-c2ccc(-c3ccc(CO)s3)o2)s1	-204%	nt	nt	nt
O=C(Nc1c(-c2ccccc2)nc2ncccn12)c1ccc(F)cc1	nt	nt	nt	0
CCCC(=O)N1CCN(c2ccc(NC(=O)c3cc4ccccc4o3)cc2Cl)CC1	-30%[10 µM]	11µM*	1%	18

High-throughput results from PubChem BioAssay.
